# In PubChem BioAssay AID720519 (National Center for Advancing Translational Sciences (NCATS), 2013):
# Records with an inconclusive call do not appear. Where a call stands in place of a potency, no number is given. Active and inactive are the calls of the source. Calls come from the whole dose curve; as a rule, active = well fitted activation curve with a large enough effect; inconclusive = small, poorly fitted or top-dose-only effect; inactive = flat fitted curve, though single readings scatter.
# Experiment: qHTS for Inhibitors of Cell Surface uPA Generation: Confirmatory Assay for Cherry-picked Compounds
# Conditions: cell surface uPA activity generation, qHTS confirmation; series mostly up to 115 µM
# In short: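 RAW 264.7 cells at 4000/well, incubated overnight, then treated with compounds. After 24 h at 37 C, viability was read by ATPlite luminescence. An increase in signal indicates blocked uPA-dependent LF entry.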
# Potency is the fitted concentration of half-maximal effect.
row,SMILES,Potency
1,COc1ccc2c(c1)c1nnc(SCC(=O)Nc3ccccc3F)nc1n2C,inactive
2,CC1(C)C([N+](=O)[O-])C(c2ccc(F)cc2)NC(c2ccc(F)cc2)C1[N+](=O)[O-] (stereo not drawn),inactive
3,C/C=C/C(=O)Nc1cccc(C2=NOC3(C2)C[C@@H](C(N)=O)N(C(=O)c2cc([N+](=O)[O-])cc([N+](=O)[O-])c2C)C3)c1 (stereo partly drawn),inactive
4,Cc1nn(-c2ccc(F)cc2)c(C)c1NS(=O)(=O)c1ccc(Cl)cc1,inactive
5,CN(CCCNC(=O)Cn1cccc1C(=O)c1ccccc1)C1CCCCC1,inactive
6,Cc1cc(C)n2nc(CNS(=O)(=O)c3ccc(F)c(C)c3)nc2n1,inactive
7,CCC1Nc2ncnc(N3CCCCC3)c2N(Cc2ccc(Cl)cc2)C1=O (stereo not drawn),inactive
8,COc1ccc(C(=O)NCC(=O)N/N=C/c2c(C)[nH]c3ccccc23)cc1,inactive
9,Cc1ccc(NC2CCCN(C(=O)Cc3nonc3C)C2)cc1C (stereo not drawn),inactive
10,O=C(NC1CC1)C1CCCN(C(=O)NC2CCCCC2)C1 (stereo not drawn),inactive
11,C=CCn1c(SCCN2C(=O)c3ccccc3C2=O)nc2scc(-c3ccc(F)cc3)c2c1=O,inactive
12,C=CS(=O)(=O)c1ccc(Oc2ccc(S(=O)(=O)C=C)cc2)cc1,58.5 µM (active)
13,CCOC(=O)c1c(NC(=S)NC)sc2c1CCCC2,inactive
14,COc1ccc(OC)c(N2C(=O)CC(Cc3cc(C)cc(C)c3)C2=O)c1 (stereo not drawn),inactive
15,O=C1c2ccccc2[C@@H]2C[C@H](NC34CC5CC(CC(C5)C3)C4)[C@@H](O)CCN12,inactive
16,COCCn1nnnc1C(C(C)C)N1CCCC(C)C1 (stereo not drawn),inactive
17,O=C(NCCc1cn2ccsc2n1)c1cccs1,inactive
18,CCCNC(=O)C1CCC(CNS(=O)(=O)c2ccc3c(c2)CC(C)N3C(C)=O)CC1 (stereo not drawn),inactive
19,CCOC(=O)[C@H]1[C@H]2COc3ccc(Br)cc3[C@@H]2N2C(=O)c3c(C)cc(C)cc3NC(=O)[C@@]12C,inactive

row,SMILES,Potency
1,COCCOc1ccc(C(F)(F)F)cc1NC(=O)COC(=O)Cc1c[nH]c2ccccc12,inactive
2,Cc1cc(C)n2c(SCC#N)nnc2n1,inactive
3,C[C@@H](NC(=O)c1nc[nH]c1C(=O)NCc1ccc(CNC(=O)OC(C)(C)C)cc1)c1ccccc1,inactive
4,Fc1cccc(Cl)c1CSc1ccc(-c2cccnc2)nn1,inactive
5,O=C(CCS(=O)(=O)c1ccc2c(c1)NC(=O)CS2)NCCc1ccc(Cl)cc1,inactive
6,COC(=O)/C(C#N)=C/c1c(N2CCN(c3ccccc3)CC2)nc2c(C)cccn2c1=O,inactive
7,C[C@H](CO)N1C[C@H](C)[C@@H](CN(C)C(=O)Nc2ccccc2)Oc2c(NS(=O)(=O)c3ccccc3)cccc2C1=O,inactive
8,CCCS(=O)(=O)c1ccc(COC(=O)Cc2ccc([N+](=O)[O-])cc2)cc1,inactive
9,Cc1nc(NC(=O)CSc2nnc(C3CC3)n2C)sc1C(=O)N(C)C,inactive
10,COc1ccc(OC)c(NC(=O)C2CC2c2ccccc2)c1 (stereo not drawn),inactive
11,N#CCC(=O)N/N=C/c1ccc(OCC(=O)Nc2ccc(F)cc2)cc1,inactive
12,C#CCN1C=C(C(=O)OCC)C(C)NS1(=O)=O (stereo not drawn),inactive
13,O=C(NCc1ccc2c(c1)OCO2)c1ccccn1,inactive
14,Cc1ccc(CN2CCN(Cc3cc4ccccc4o3)CC2CCO)cc1 (stereo not drawn),inactive
15,CCOCc1nnc(NC(=O)C2CCN(C(=O)C3CC(=O)N(c4ccc(C)cc4)C3)CC2)s1 (stereo not drawn),inactive
16,Cc1cc(COc2ccccc2)oc1C(=O)O,inactive
17,Cc1noc(C)c1COc1ccc(C(=O)N2CCN(S(=O)(=O)c3ccc(Cl)cc3)CC2)cc1,inactive
18,CC(=O)c1cccc(NC(=O)N2C3CCC2CC(O)(c2cccnc2)C3)c1 (stereo not drawn),inactive
19,COc1ccc2nc(C)cc(Nc3ccccc3O)c2c1,inactive
